Data as given in publication PMC7862700, “An all-to-all approach to the identification of sequence-specific readers for epigenetic DNA modifications on cytosine”.

What was measured:
Experiment in all cases: DAPPL (digital affinity profiling via proximity ligation, sequencing); 10 mM Tris-HCl pH 7.5, 50 mM NaCl, 1 mM DTT, 4% glycerol, room temperature, 30 min; GST-TFs on glutathione beads, 16-mer random dsDNA library, 0.1% formaldehyde crosslink after washing; high values mean tight binding
FLI1 = target: T1, FLI1 (Homo sapiens, UniProt Q01543 1-452); details: protein: recombinant; tags: N-terminal GST; dsDNA, one strand shown
T1 sequence: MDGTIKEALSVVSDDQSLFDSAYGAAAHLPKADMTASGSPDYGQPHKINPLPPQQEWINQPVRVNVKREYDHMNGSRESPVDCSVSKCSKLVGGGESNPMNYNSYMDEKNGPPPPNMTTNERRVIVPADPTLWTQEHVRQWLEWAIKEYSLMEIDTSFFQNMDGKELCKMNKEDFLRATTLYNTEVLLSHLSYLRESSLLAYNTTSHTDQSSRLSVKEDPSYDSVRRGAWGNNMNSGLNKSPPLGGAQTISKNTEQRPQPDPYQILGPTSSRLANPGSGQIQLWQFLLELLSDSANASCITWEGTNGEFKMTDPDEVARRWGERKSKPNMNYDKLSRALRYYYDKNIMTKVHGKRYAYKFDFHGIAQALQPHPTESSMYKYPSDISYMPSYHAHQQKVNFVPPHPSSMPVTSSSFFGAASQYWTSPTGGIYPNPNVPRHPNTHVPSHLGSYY
How it was run: (§1)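 A tag-only sample was pooled with DNA-barcoded human transcription factors that had been expressed in yeast as GST fusions and captured on glutathione beads. The pools were incubated for 30 min at room temperature with 200 nmole of a random double-stranded 16-mer DNA library in Tris/NaCl/DTT/glycerol buffer, then washed, crosslinked with 0.1% formaldehyde, proximity-ligated (BsaI/T4 ligase, 1 h, 37 °C), PCR-amplified and sequenced on an Illumina NextSeq500. Binding signal is each hexamer's read frequency for a factor divided by its frequency for the tag-only sample.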

ELK1 = target: T2, ELK1 (Homo sapiens, UniProt P19419 1-428); details: protein: recombinant; tags: N-terminal GST; dsDNA, one strand shown
T2 sequence: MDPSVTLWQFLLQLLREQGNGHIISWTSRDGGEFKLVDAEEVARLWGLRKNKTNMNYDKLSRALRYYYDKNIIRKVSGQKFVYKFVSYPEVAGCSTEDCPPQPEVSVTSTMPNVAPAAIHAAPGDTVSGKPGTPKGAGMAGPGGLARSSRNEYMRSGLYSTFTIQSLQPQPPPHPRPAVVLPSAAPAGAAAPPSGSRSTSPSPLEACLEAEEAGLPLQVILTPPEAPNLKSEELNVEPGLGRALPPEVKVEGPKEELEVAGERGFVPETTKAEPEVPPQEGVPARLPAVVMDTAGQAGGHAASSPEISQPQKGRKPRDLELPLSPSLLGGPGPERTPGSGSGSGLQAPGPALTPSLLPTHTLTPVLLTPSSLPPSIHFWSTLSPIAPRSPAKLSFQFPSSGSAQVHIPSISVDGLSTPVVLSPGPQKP
How it was run: as §1

GABPA = target: T3, GABPA (Homo sapiens, UniProt Q06546 1-454); details: protein: recombinant; tags: N-terminal GST; dsDNA, one strand shown
T3 sequence: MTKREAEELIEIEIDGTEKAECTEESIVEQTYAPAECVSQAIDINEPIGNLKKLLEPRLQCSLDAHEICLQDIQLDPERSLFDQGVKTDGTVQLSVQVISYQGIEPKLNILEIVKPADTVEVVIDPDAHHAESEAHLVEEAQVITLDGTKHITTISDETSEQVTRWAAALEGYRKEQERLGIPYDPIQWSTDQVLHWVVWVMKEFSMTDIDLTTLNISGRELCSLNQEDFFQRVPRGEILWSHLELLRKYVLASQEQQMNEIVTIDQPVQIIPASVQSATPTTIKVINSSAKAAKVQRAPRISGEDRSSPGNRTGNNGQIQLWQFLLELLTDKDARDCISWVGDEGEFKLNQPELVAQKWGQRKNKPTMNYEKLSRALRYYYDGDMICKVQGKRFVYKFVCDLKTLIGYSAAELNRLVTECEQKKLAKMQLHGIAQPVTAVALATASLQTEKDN
How it was run: as §1

ERG = target: T4, ERG (Homo sapiens, UniProt P11308 1-479); details: protein: recombinant; tags: N-terminal GST; dsDNA, one strand shown
T4 sequence: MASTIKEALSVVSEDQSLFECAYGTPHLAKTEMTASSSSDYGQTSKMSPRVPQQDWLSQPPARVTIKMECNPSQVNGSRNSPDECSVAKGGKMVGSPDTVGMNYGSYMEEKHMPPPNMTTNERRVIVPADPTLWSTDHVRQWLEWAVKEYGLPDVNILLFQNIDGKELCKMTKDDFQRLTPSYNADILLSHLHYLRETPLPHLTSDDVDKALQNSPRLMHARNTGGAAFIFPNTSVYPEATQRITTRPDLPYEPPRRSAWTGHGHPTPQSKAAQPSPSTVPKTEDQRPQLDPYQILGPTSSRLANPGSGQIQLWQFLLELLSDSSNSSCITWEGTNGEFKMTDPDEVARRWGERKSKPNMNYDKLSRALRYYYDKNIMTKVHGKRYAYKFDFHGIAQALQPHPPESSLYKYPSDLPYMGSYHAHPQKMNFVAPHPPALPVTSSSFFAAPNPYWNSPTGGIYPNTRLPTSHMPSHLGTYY
How it was run: as §1

ELF1 = ELF1 (Homo sapiens, UniProt P32519 1-619); details: protein: recombinant; tags: N-terminal GST; dsDNA, one strand shown
Chain of ELF1 (P32519 whole entry): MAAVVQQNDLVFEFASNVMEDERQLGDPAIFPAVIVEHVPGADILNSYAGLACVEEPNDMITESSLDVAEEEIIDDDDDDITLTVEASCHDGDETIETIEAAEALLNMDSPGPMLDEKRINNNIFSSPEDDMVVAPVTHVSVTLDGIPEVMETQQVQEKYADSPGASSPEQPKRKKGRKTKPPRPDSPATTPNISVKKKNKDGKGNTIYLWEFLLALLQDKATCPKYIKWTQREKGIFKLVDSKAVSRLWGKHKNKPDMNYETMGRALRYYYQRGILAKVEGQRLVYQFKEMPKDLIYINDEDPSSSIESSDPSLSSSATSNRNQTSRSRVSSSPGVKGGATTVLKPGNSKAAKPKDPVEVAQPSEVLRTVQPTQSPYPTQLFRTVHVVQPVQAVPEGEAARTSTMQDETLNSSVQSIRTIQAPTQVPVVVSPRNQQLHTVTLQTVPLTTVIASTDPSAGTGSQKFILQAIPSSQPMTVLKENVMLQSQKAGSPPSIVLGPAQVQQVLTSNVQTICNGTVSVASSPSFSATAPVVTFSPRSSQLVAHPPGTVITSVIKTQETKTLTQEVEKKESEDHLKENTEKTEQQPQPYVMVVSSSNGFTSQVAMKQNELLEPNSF
How it was run: as §1

EHF = target: T5, EHF (Homo sapiens, UniProt Q9NZC4 1-300); details: protein: recombinant; tags: N-terminal GST; dsDNA, one strand shown
T5 sequence: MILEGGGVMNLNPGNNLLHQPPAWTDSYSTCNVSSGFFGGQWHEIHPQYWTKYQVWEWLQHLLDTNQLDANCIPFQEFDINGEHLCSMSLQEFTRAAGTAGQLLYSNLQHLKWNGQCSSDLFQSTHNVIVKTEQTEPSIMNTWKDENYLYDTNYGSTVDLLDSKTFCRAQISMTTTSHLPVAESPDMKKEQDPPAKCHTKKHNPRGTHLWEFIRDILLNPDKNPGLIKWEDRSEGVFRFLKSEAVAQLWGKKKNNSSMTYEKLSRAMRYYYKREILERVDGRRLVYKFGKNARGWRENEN
How it was run: as §1

SPI1 = SPI1 (Homo sapiens, UniProt P17947 1-270); details: protein: recombinant; tags: N-terminal GST; dsDNA, one strand shown
How it was run: as §1

SPIB = SPIB (Homo sapiens, UniProt Q01892 1-262); details: protein: recombinant; tags: N-terminal GST; dsDNA, one strand shown
Chain of SPIB (Q01892 whole entry): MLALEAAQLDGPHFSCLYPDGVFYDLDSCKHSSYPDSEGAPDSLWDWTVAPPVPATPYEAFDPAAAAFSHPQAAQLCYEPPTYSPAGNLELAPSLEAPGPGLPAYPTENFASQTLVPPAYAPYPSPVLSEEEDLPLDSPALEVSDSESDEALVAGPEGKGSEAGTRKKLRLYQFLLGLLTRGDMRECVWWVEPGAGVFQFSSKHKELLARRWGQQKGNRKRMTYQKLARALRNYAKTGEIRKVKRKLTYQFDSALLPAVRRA
How it was run: as §1

ELK3 = target: T6, ELK3 (Homo sapiens, UniProt P41970 1-407); details: protein: recombinant; tags: N-terminal GST; dsDNA, one strand shown
T6 sequence: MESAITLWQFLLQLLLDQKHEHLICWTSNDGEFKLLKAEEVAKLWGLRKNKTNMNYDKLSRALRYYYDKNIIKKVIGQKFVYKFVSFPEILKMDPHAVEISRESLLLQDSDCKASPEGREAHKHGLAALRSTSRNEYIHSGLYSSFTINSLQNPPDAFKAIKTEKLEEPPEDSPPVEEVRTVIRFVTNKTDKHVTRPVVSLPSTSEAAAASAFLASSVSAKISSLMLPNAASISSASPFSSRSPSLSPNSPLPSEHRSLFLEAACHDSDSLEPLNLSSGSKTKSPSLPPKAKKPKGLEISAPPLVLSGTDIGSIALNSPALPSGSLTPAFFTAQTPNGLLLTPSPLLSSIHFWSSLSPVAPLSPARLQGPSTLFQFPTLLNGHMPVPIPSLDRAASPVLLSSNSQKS
How it was run: as §1

FEV = target: T7, FEV (Homo sapiens, UniProt Q99581 1-238); details: protein: recombinant; tags: N-terminal GST; dsDNA, one strand shown
T7 sequence: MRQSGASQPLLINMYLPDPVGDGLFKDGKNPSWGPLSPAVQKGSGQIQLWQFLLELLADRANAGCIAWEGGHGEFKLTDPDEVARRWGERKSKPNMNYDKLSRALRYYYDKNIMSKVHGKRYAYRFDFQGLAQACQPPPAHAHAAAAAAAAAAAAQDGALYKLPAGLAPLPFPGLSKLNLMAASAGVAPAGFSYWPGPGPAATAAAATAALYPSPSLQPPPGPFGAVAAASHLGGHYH
How it was run: as §1

ETV5 = ETV5 (Homo sapiens, UniProt P41161 1-510); details: protein: recombinant; tags: N-terminal GST; dsDNA, one strand shown
Chain of ETV5 (P41161 whole entry): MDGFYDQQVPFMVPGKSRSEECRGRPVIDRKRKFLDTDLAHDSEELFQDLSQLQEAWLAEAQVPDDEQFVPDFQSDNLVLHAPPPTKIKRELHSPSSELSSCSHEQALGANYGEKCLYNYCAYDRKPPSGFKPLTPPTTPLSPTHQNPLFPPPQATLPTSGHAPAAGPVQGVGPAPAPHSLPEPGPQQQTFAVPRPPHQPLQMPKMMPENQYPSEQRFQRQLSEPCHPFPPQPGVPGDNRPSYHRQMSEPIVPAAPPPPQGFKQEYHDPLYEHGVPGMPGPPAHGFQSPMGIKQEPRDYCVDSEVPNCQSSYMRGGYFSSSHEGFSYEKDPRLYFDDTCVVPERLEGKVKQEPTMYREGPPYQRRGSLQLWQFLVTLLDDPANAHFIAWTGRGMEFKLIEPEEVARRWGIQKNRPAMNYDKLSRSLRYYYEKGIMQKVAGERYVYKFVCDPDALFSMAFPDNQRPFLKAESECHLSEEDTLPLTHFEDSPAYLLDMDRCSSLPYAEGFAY
How it was run: as §1

HSF1 = HSF1 (Homo sapiens, UniProt Q00613 1-529); details: protein: recombinant; tags: N-terminal GST; chain copies: 3; dsDNA, one strand shown
Chain of HSF1 (Q00613 whole entry): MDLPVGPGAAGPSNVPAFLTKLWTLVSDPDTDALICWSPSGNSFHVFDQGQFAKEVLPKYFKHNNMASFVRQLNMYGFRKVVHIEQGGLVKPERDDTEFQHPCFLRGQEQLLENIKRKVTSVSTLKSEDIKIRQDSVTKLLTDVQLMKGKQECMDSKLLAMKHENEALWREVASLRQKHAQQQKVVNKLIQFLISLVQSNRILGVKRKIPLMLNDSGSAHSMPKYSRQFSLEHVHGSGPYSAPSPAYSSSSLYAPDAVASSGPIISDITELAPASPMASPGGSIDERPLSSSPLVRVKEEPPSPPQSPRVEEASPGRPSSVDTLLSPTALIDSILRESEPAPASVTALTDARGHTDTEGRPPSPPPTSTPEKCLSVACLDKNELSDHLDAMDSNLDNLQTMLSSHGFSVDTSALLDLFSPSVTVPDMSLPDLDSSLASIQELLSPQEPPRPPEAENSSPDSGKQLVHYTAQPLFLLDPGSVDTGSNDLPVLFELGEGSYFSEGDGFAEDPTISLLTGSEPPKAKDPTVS
How it was run: as §1

SPIC = target: T8, SPIC (Homo sapiens, UniProt Q8N5J4 1-248); details: protein: recombinant; tags: N-terminal GST; dsDNA, one strand shown
T8 sequence: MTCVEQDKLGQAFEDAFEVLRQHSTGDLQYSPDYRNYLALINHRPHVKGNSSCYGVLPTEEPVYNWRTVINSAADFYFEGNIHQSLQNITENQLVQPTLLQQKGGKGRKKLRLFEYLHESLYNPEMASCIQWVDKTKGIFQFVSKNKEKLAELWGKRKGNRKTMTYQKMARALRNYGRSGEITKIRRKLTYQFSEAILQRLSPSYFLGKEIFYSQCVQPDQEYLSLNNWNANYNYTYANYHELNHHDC
How it was run: as §1

ELF4 = ELF4 (Homo sapiens, UniProt Q99607 1-663); details: protein: recombinant; tags: N-terminal GST; dsDNA, one strand shown
Chain of ELF4 (Q99607 whole entry): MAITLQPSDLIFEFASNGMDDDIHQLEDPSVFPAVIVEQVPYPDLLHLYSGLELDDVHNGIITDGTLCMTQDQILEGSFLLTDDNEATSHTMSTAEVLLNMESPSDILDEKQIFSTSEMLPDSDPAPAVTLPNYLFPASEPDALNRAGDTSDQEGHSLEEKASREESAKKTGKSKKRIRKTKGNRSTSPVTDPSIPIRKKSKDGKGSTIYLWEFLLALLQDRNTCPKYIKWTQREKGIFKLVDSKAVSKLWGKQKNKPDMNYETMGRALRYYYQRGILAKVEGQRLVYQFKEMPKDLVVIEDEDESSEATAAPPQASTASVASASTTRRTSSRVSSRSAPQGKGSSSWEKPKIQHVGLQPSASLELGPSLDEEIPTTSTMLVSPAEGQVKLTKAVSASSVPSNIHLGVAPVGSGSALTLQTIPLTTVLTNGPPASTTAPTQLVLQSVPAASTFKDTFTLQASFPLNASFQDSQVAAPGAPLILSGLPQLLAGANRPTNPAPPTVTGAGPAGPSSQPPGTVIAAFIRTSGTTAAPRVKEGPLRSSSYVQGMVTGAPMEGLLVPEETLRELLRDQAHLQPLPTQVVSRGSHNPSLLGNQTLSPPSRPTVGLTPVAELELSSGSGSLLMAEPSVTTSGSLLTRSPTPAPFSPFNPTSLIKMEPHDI
How it was run: as §1

ELK4 = target: T9, ELK4 (Homo sapiens, UniProt P28324-2 1-405); details: protein: recombinant; tags: N-terminal GST; dsDNA, one strand shown
T9 sequence: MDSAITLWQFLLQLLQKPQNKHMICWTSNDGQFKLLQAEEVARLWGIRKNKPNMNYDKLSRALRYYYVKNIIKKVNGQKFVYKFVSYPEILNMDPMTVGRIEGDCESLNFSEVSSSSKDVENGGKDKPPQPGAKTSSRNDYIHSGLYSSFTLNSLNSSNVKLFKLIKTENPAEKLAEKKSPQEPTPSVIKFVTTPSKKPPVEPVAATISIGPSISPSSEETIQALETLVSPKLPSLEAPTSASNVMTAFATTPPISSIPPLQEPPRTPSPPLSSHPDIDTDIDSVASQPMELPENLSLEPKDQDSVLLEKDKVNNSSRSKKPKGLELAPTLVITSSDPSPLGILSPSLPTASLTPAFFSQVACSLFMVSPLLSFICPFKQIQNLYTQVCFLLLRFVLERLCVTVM
How it was run: as §1

ETV2 = target: T10, ETV2 (Homo sapiens, UniProt O00321 1-342); details: protein: recombinant; tags: N-terminal GST; dsDNA, one strand shown
T10 sequence: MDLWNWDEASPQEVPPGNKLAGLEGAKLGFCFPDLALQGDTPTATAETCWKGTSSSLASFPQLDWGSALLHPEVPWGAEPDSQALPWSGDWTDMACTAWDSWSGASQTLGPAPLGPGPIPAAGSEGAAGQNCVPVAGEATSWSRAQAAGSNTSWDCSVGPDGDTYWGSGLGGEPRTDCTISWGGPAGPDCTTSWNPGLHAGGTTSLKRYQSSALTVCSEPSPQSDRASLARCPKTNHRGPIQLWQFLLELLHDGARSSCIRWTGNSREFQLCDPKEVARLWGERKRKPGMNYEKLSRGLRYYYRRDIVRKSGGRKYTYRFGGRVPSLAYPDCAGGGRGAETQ
How it was run: as §1

ELF3 = target: T11, ELF3 (Homo sapiens, UniProt P78545 1-371); details: protein: recombinant; tags: N-terminal GST; dsDNA, one strand shown
T11 sequence: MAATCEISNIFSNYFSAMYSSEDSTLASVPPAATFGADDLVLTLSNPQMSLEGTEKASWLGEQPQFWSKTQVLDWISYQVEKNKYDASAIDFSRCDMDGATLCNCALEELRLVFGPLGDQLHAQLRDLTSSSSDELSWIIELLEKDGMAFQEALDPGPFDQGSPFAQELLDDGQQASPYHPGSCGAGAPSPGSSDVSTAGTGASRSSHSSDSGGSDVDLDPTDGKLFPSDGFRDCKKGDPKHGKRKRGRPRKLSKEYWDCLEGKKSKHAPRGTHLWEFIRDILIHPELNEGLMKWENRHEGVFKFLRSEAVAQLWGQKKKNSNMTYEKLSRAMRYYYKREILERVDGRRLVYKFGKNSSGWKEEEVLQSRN
How it was run: as §1

CRX = CRX (Homo sapiens, UniProt O43186 1-299); details: protein: recombinant; tags: N-terminal GST; dsDNA, one strand shown
Chain of CRX (O43186 whole entry): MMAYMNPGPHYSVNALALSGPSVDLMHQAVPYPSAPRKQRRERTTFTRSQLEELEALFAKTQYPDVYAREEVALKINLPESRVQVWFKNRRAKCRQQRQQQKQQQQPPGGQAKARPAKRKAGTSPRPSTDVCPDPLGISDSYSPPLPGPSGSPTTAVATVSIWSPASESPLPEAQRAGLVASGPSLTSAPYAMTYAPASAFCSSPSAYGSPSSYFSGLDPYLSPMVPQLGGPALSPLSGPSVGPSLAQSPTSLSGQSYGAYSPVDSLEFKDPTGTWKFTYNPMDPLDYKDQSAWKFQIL
How it was run: as §1

ETV1 = ETV1 (Homo sapiens, UniProt P50549 1-477); details: protein: recombinant; tags: N-terminal GST; dsDNA, one strand shown
Chain of ETV1 (P50549 whole entry): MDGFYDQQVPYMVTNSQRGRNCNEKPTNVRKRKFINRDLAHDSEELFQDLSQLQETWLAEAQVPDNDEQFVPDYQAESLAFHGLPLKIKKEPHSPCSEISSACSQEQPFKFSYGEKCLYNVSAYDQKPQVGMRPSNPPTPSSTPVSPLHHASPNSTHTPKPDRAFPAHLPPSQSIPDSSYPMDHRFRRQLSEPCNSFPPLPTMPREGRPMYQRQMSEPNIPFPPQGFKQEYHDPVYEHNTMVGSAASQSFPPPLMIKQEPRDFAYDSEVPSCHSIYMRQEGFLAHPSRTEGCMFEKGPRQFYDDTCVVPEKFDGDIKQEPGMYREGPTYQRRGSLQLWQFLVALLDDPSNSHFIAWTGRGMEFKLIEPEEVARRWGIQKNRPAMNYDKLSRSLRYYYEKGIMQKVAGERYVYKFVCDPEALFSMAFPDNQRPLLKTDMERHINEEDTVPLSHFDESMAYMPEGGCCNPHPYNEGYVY
How it was run: as §1

In the case of TAACAT, the binding signal (FLI1) is reported as 1.41 fold enrichment (6-mer frequency, TF over GST control), the binding signal (ELK1) is reported as 1.26 fold enrichment (6-mer frequency, TF over GST control) and the binding signal (GABPA) is reported as 1.3 fold enrichment (6-mer frequency, TF over GST control). The binding signal (ERG) was 1.36 fold enrichment (6-mer frequency, TF over GST control), the binding signal (ELF1) was 1.35 fold enrichment (6-mer frequency, TF over GST control) and the binding signal (EHF) was 1.28 fold enrichment (6-mer frequency, TF over GST control). The binding signal (SPI1) was 1.32 fold enrichment (6-mer frequency, TF over GST control), the binding signal (SPIB) was 1.27 fold enrichment (6-mer frequency, TF over GST control) and the binding signal (ELK3) was 1.28 fold enrichment (6-mer frequency, TF over GST control). For the same sequence, the binding signal (FEV) was 1.32 fold enrichment (6-mer frequency, TF over GST control), the binding signal (ETV5) was 1.36 fold enrichment (6-mer frequency, TF over GST control) and the binding signal (HSF1) was 1.29 fold enrichment (6-mer frequency, TF over GST control). For the same sequence, the binding signal (SPIC) was 1.46 fold enrichment (6-mer frequency, TF over GST control), the binding signal (ELF4) was 1.37 fold enrichment (6-mer frequency, TF over GST control) and the binding signal (ELK4) was 1.29 fold enrichment (6-mer frequency, TF over GST control). The binding signal (ETV2) was 1.39 fold enrichment (6-mer frequency, TF over GST control), the binding signal (ELF3) was 1.5 fold enrichment (6-mer frequency, TF over GST control) and the binding signal (CRX) was 1.57 fold enrichment (6-mer frequency, TF over GST control). For the same sequence, the binding signal (ETV1) was 1.37 fold enrichment (6-mer frequency, TF over GST control).
